# Laboratory results: PubChem BioAssay AID504766 (The Scripps Research Institute Molecular Screening Center, 2011)
# Among all 340,000 compounds or so, about 3,400 (1%) were called active. The sample as a whole holds a higher share of actives than the screen did. Values without a mark were called inactive.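 How the source made its calls: active means inhibition above the mean over all tested compounds plus 3 SD (cut at about 4.2% in these data); inactive means the rest.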
# Target: Nuclear receptor subfamily 0 group B member 1 (Homo sapiens) (UniProt P51843)
# Assay: relief of DAX1 transcriptional repression – cell-based, HEK293, Gal4-DAX1, luciferase luminescence, primary screen (AID 504766);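 further: 0% = DAX1-transfected cells with DMSO and 100% = empty-vector control cells with DMSO; inhibition shows as a rise in luminescence from relieved DAX1 repression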
# Settings: HEK293 Gal4-DAX1 luciferase reporter, at 6.75 µM, hits give high values
# Chain of Nuclear receptor subfamily 0 group B member 1 (Homo sapiens) (P51843 207-470 limits assumed): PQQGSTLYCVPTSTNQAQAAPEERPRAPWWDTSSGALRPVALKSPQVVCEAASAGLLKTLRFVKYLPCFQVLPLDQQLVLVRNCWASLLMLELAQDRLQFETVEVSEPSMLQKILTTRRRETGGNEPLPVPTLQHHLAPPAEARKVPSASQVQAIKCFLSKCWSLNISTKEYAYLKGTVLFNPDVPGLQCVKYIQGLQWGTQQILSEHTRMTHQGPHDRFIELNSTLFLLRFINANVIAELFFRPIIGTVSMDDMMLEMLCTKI
row,SMILES,inhibition
1,COc1ccc2nc(-c3ccccn3)ccc2c1,-0.26%
2,CCCC(=O)N1c2ccccc2NC2=C(C(=O)CCC2)C1c1ccc(F)cc1 (stereo not drawn),-0.04%
3,CC(C)CCC(=O)Nc1cc(S(=O)(=O)N2CCOCC2)ccc1N1CCCC1,-0.01%
4,C[C@@H]1CCCCO[C@H](CN(C)Cc2ccccc2)[C@@H](C)CN([C@H](C)CO)C(=O)c2cc(NS(=O)(=O)c3ccc(Cl)cc3)ccc2O1,-0.88%
5,Cc1ccc(-c2csc(NC(=O)C3=COCCO3)n2)cc1C,-1.52%
6,CC1CCCC(C)N1C(=O)COC(=O)c1ccccc1C(=O)c1ccccc1 (stereo not drawn),1.22%
7,C[C@@H]1CN([C@@H](C)CO)C(=O)c2cc(Br)cnc2O[C@H]1CN(C)Cc1ccc(-c2ccccc2)cc1,0%
8,COc1cc2nnn(-c3ccncc3)c2cc1OC,1.02%
9,NC1=CC(=O)C(=O)c2cccnc21,-3.86%
10,CC1(C)CC(=O)C(C2c3ccccc3S(=O)(=O)c3ccccc32)C(=O)C1,5.54% (active)
11,NC(=O)c1c(NC(=O)c2ccccc2)sc2c1CCCC2,4.41% (active)
12,O=C(C[C@H]1C[C@H]2c3cc(NS(=O)(=O)c4ccc(F)cc4)ccc3O[C@H]2[C@H](CO)O1)NCc1cc(F)ccc1F,-0.52%
13,Cc1ccc([C@H]2N[C@]3(CCCN(CC4CCCCC4)C3=O)[C@H]3C(=O)N(Cc4ccccc4)C(=O)[C@@H]23)cc1,-0.61%
14,O=S1(=O)CCN(Cc2ccccc2Cl)CC1,0.98%
15,CC(NC(=O)c1cc(=O)[nH]c2ccccc12)c1ccc(F)cc1F (stereo not drawn),0.16%
16,COc1ccccc1N1CCN(C(=O)C(=O)N/N=C/c2ccccc2F)CC1,-0.62%
17,Cc1csc(NC(=O)CN2CCCCCC2)n1,1.37%
18,CC(=O)Nc1ccc2c3c(ccc([N+](=O)[O-])c13)CC2,-0.19%
19,COc1ccc(C(=O)NC2CC(C)(C)NC(C)(C)C2)cc1OC,0.53%
20,CC1(C2CC2)NC(=O)N(CC(=O)N2CCN(c3ccccc3F)CC2)C1=O (stereo not drawn),-0.4%
21,COc1ccc(NC(=O)COC(=O)C2COc3ccccc3O2)cc1 (stereo not drawn),0.47%
22,CC1(c2cccc(Br)c2)NC(=O)N(CC(=O)NCCC2=CCCCC2)C1=O (stereo not drawn),1.45%
23,CCCCCCn1c(=O)n2n(c1=O)C[C@]1(OC(=O)NCc3ccc(OC)c(OC)c3)CN(S(=O)(=O)c3ccc(C)cc3)C[C@]1(O)C2,-0.07%

row,SMILES,inhibition
1,CCOC(=O)CSc1nccc(N(C)C)c1C#N,0.68%
2,N#Cc1c(C(F)(F)F)cc(-c2ccccc2)nc1SCC(=O)N1CCOCC1,-0.64%
3,C[C@H](CO)N1C[C@H](C)[C@@H](CN(C)Cc2ccc3c(c2)OCO3)OCc2cnnn2CCCC1=O,0.31%
4,COc1cccc(OC)c1C(=O)Nc1ccc2c(c1)n(C)c(=O)n2C,1.46%
5,CCNc1nc(-c2cc3ccccc3o2)cs1,4.56% (active)
6,O=C(CNC(=O)c1cc(=O)[nH]c2ccccc12)Nc1ccc(F)c(F)c1,7.53% (active)
7,COc1ccccc1-c1n[nH]nc1C1=CC(=O)CC(C)(C)C1,1.58%
8,CCOC(=O)c1c(NC(=S)SC)sc(C(=O)N2CCc3ccccc3C2)c1C,0.87%
9,O=C(NCc1ccc(F)cc1)C1CCC(CNc2c(N3CCOCC3)c(=O)c2=O)CC1 (stereo not drawn),5.78% (active)
10,COc1ccc(NC(=O)CN(C)C(=O)c2cc(C)oc2C)cc1,-0.29%
11,Cc1cc(NC(=O)c2cc3ccccc3o2)no1,0.08%
12,CC1CN(C(=O)c2cccc(NS(=O)(=O)c3ccc(Br)cc3)c2)CC(C)O1 (stereo not drawn),0.52%
13,COc1ccc(/C=C(/NC(=O)c2ccco2)C(=O)Nc2ccc(C(C)=O)cc2)cc1,4.81% (active)
14,COc1ccc(C(=O)Nc2cccc(NC(=O)c3ccc(OC)cc3OC)n2)c(OC)c1,-0.74%
15,COc1ccc(S(=O)(=O)N2CCN(CC(=O)N3CCNC3=O)CC2)cc1OC,0.75%
16,Cc1cccc(C(=O)OCC(=O)Nc2sccc2C(N)=O)c1C,0.47%
17,C=CCOc1ccccc1/C=N/NC(=O)Cc1ccccc1,0.28%
18,CCOc1ccc2cc(C#N)c(SCC(=O)OC)nc2c1,4.25% (active)
19,CN(C)S(=O)(=O)c1cccc(NC(=O)COc2ccc3ccccc3c2)c1,-1.43%
20,Cc1cc(-c2nc(C)c(-c3nnc(SCC(=O)Nc4ccccc4)n3C)s2)no1,-0.43%
21,CC(C)N=C1CCCC1C(=S)SSC(=S)C1CCCC1=NC(C)C (stereo not drawn),-3.43%
22,CCn1c(SCC(=O)NC2CCCC2)nnc1-c1ccoc1C,4.45% (active)
23,CCN(CC)C(=O)CSc1ncnc2c1cnn2-c1ccccc1,0.89%

row,SMILES,inhibition
1,COc1ccc(CN2C(=O)C(CC(=O)NCc3cccc4ccccc34)CC(C(=O)N3CCOCC3)=C2C)cc1 (stereo not drawn),0.04%
2,N#CCCN1CCN(S(=O)(=O)c2ccc(S(=O)(=O)NC3CCCCC3)cc2)CC1,4.67% (active)
3,COc1ccc2c(c1OC)C(=O)OC2Nc1nc(-c2ccccc2)cs1 (stereo not drawn),0.66%
4,Cc1csc(SCC(=O)Nc2ccc(C)c(S(=O)(=O)N(C)C)c2)n1,0.09%
5,CCc1c(N=O)c(-c2ccccc2)n(O)[n+]1[O-],0.23%
6,COc1ccccc1NC(=S)N1CCN(c2ccc(F)cc2)CC1,0.5%
7,Cc1ccc(NC(=O)c2ccco2)cc1,7.13% (active)
8,COc1ccc(-c2nnc3ccc(SCc4ccccc4)nn23)cc1,0.1%
9,O=C(Nc1ccc(C2CC2(Cl)Cl)cc1)c1cccc([N+](=O)[O-])c1 (stereo not drawn),4.49% (active)
10,COc1ccccc1N1CCN(C(=O)c2cc3c(-c4ccc(Cl)cc4)nn(C)c3s2)CC1,2.84%
11,CNC(=O)C1CN(C(=O)c2cccc(S(=O)(=O)N3CCc4ccccc43)c2)c2ccccc2O1 (stereo not drawn),-2.16%
12,N#CCCN(C(=O)Nc1ccc(Cl)c(Cl)c1)C1CCCCC1,1.35%
13,O=C(Nc1cc(F)ccc1F)c1ccc2c(=O)n3c(nc2c1)CCC3,3.09%
14,Cc1cccc(C(=O)NC2CCN(CC(=O)Nc3cccc(Cl)c3)CC2)c1,0.29%
15,CCn1nnnc1SCC(=O)c1ccc(C)cc1C,-0.2%
16,CC(Sc1ccc(S(=O)(=O)N2CCN(C)CC2)cn1)C(=O)NC1CCCC(C)C1C (stereo not drawn),0.86%
17,C/C(COc1ccccc1)=N\NC(=O)c1nnn(-c2nonc2N)c1-c1ccc(C)cc1,1.15%
18,O=[N+]([O-])c1cccc(/C=N/Nc2ncc(Br)cn2)c1,3.56%
19,CCN(Cc1ccncc1)C(=S)Nc1ccccc1C,0.81%
20,O=C1[C@H]2[C@@H](c3ccc(C(F)(F)F)cc3)N[C@]3(CCCN(Cc4ccc(Cl)cc4)C3=O)[C@H]2C(=O)N1Cc1ccccc1,-0.84%
21,COC(=O)c1sccc1NC(=O)c1csc2c1CCCC2,4.39% (active)
22,CN1CCN(/N=C/c2ccc(-c3ccc([N+](=O)[O-])cc3)o2)CC1,4.57% (active)
